Where “and” joins values, the source holds several entries; their conditions need not be identical. Equal entries are not always repeated. Where two headings read alike, the source gives them in different places.

The source of these data is publication PMC5540273 (PLoS ONE, 2017).

One experiment concerns MKK7. As to conditions: concentration: 1 μM, replicates: in singlicate, n = 1.
The next experiment deals with MKNK1. As to conditions: concentration: 1 μM, replicates: in singlicate, n = 1.
The subject of a further experiment is MKNK2. As to conditions: concentration: 1 μM, replicates: in singlicate, n = 1.
For the next experiment, the system named is T1, MLCK.
T1 construct: gene MYLK3
As to conditions: concentration: 1 μM, replicates: in singlicate, n = 1.

A further experiment deals with T2, MLK1.
T2 construct: gene MAP3K9
As to conditions: concentration: 1 μM, replicates: in singlicate, n = 1.

The test system of a further experiment is MLK2. As to conditions: concentration: 1 μM, replicates: in singlicate, n = 1.
Another experiment relates to MLK3. As to conditions: concentration: 1 μM, replicates: in singlicate, n = 1.
The subject of the next experiment is MRCKA. As to conditions: concentration: 1 μM, replicates: in singlicate, n = 1.
For the next experiment, the system named is T3, MRCKB.
T3 construct: gene CDC42BPB
As to conditions: concentration: 1 μM, replicates: in singlicate, n = 1.

A further experiment relates to MST1R. As to conditions: concentration: 1 μM, replicates: in singlicate, n = 1.
A further experiment deals with T4, MST1.
T4 construct: gene STK4
As to conditions: concentration: 1 μM, replicates: in singlicate, n = 1.

Another experiment deals with T5, MST2.
T5 construct: gene STK3
As to conditions: concentration: 1 μM, replicates: in singlicate; n = 1.

The test system of a further experiment is T6, MST3.
T6 construct: gene STK24
As to conditions: concentration: 1 μM, replicates: in singlicate, n = 1.

The next experiment deals with MST4. As to conditions: concentration: 1 μM, replicates: in singlicate, n = 1.
A further experiment relates to MTOR. As to conditions: concentration: 1 μM, replicates: in singlicate, n = 1.
For another experiment, the system named is MUSK. As to conditions: concentration: 1 μM, replicates: in singlicate; n = 1.
Another experiment has as its system MYLK2. As to conditions: concentration: 1 μM, replicates: in singlicate, n = 1.
Another experiment deals with MYLK4. As to conditions: concentration: 1 μM, replicates: in singlicate, n = 1.
The test system of another experiment is MYLK. As to conditions: concentration: 1 μM, replicates: in singlicate, n = 1.
Another experiment concerns MYO3A. As to conditions: concentration: 1 μM, replicates: in singlicate, n = 1.
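Also: KINOMEscan kinase panel screen.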

As for `CCc1ccnc(/C=C/c2n[nH]c3cc(Sc4ccccc4C(=O)NC)ccc23)c1`, the “%Inh” value in the experiment on MKK7 was 0%; with MKNK1 it was 0%; in the experiment on MKNK2 it was 0%; in the experiment on MLCK, 1%; in the experiment with MLK1, 9%; in the experiment with MLK2, 4%. Further, the “%Inh” value in the experiment on MLK3 is reported as 20%; with MRCKA it was 0%; in the experiment with MRCKB it was 1%; in the experiment with MST1R it was 16%; with MST1, 6%; in the experiment with MST2, 36%. Besides, the “%Inh” value with MST3 was determined as 19%; in the experiment on MST4, 4%; in the experiment on MTOR, 12%; with MUSK it was 0%; with MYLK2 it was 0%; with MYLK4, 0%. The “%Inh” value in the experiment on MYLK and in the experiment with MYO3A was 0% in each case.
For `COc1ccc(CNC(=O)NC2CCN(c3ccnc(Nc4ccc(OC)cc4)n3)C2)cc1` (centres unmarked) [GSK1379727], the “%Inh” value is recorded as 14% in the experiment on MKK7; 0% in the experiment with MKNK1; 0% in the experiment on MKNK2; 0% in the experiment on MLCK; 0% with MLK1; 0% in the experiment on MLK2. The “%Inh” value in the experiment on MLK3 is 0%; with MRCKA, 0%; with MRCKB it was 4%; with MST1R it was 40%; with MST1, 0%; with MST2, 0%. Further, the “%Inh” value in the experiment on MST3 is 0%; in the experiment with MST4 it was 0%; in the experiment with MTOR it was 13%; in the experiment with MUSK, 7%; in the experiment with MYLK2, 8%; in the experiment with MYLK4, 0%. The “%Inh” value in the experiment with MYLK was 22%; in the experiment on MYO3A, 18%.
For the compound `CC(C)(CN)c1nc(-c2ccc(Cl)c(O)c2)c(-c2ccncc2)[nH]1.O=C(O)C(F)(F)F` [SB-477794], the “%Inh” value was 26% and 0% with MKK7 (1 µM); 9% and 0% with MKNK1 (1 µM); 9% and 0% in the experiment on MKNK2 (1 µM); 0% and 14% in the experiment on MLCK (1 µM); 0% and 7% in the experiment on MLK1 (1 µM); 0% and 10% in the experiment with MLK2 (1 µM). The “%Inh” value with MLK3 (1 µM) was 0% and 32%; in the experiment on MRCKA (1 µM), 46% and 35%; in the experiment on MRCKB (1 µM), 76% and 72%; in the experiment with MST1R (1 µM) it was 39% and 0%; in the experiment with MST1 (1 µM), 0% and 11%; in the experiment on MST2, 0%. The “%Inh” value is 0% and 1% in the experiment on MST3 (1 µM); 11% and 1% in the experiment with MST4 (1 µM); 35% and 17% in the experiment with MTOR (1 µM); 0% in the experiment on MUSK; 0% and 5% in the experiment on MYLK2 (1 µM); 0% and 6% with MYLK4 (1 µM). For the same compound, the “%Inh” value with MYLK (1 µM) was 1% and 21%; in the experiment on MYO3A (1 µM), 25% and 59%.
On to `Nc1nc(-c2ccc3c(N)n[nH]c3c2)cc(N2CCCC2)n1` [GSK2227430], for which the “%Inh” value is reported as 0% in the experiment on MKK7; 4% in the experiment on MKNK1; 12% in the experiment on MKNK2; 0% in the experiment on MLCK; 0% in the experiment on MLK1; 6% in the experiment with MLK2. In addition, the “%Inh” value in the experiment with MLK3 is 0%; in the experiment on MRCKA, 6%; with MRCKB it was 0%; with MST1R, 1%; with MST1 it was 0%; in the experiment with MST2 it was 0%. Further, the “%Inh” value in the experiment with MST3 is given as 0%; in the experiment with MST4, 0%; in the experiment on MTOR, 0%; with MUSK, 0%; in the experiment on MYLK2, 0%; in the experiment with MYLK4, 2%. Further, the “%Inh” value in the experiment on MYLK stood at 9%; with MYO3A it was 0%.
In the case of `Cc1ccc(C(=O)NCC(N)=O)cc1-n1c(C)cc(OCc2ccc(F)cc2F)c(Br)c1=O`, the “%Inh” value was 0% in the experiment on MKK7; 0% with MKNK1; 0% in the experiment on MKNK2; 0% in the experiment with MLCK; 25% in the experiment with MLK1; 19% with MLK2. Moreover, the “%Inh” value in the experiment with MLK3 stood at 22%; in the experiment on MRCKA, 3%; in the experiment on MRCKB, 12%; in the experiment on MST1R, 29%; in the experiment on MST1, 13%; with MST2, 4%. The “%Inh” value in the experiment on MST3 is recorded as 26%; in the experiment with MST4, 0%; in the experiment on MTOR it was 0%; in the experiment with MUSK it was 0%; in the experiment with MYLK2, 12%; in the experiment on MYLK4, 14%. Moreover, the “%Inh” value in the experiment on MYLK is listed as 7%; with MYO3A, 14%.
Consider `Cn1ccc2ncnc(Oc3ccc(NC(=O)Nc4ccncc4)c(Cl)c3)c21`, for which the “%Inh” value was found to be 0% in the experiment on MKK7; 0% in the experiment on MKNK1; 0% in the experiment on MKNK2; 0% with MLCK; 0% with MLK1; 5% in the experiment on MLK2. The “%Inh” value in the experiment on MLK3 came to 0%; in the experiment with MRCKA, 0%; in the experiment on MRCKB it was 0%; in the experiment on MST1R it was 17%; with MST1, 0%; in the experiment with MST2, 0%. For the same compound, the “%Inh” value amounted to 0% with MST3; 0% in the experiment with MST4; 11% in the experiment with MTOR; 0% with MUSK; 11% with MYLK2; 0% in the experiment on MYLK4. Besides, the entries for the “%Inh” value in the experiment on MYLK and with MYO3A were 0% and 14%, respectively.
On to `COc1ccc(Nc2ncc(C#N)c(Nc3ccccc3C(N)=O)n2)cc1N1CCN(C)CC1.Cl` [GSK1558669], for which the “%Inh” value in the experiment with MKK7 was found to be 0%; in the experiment with MKNK1, 30%; with MKNK2 it was 98.2%; in the experiment with MLCK, 99.7%; with MLK1, 98.7%; with MLK2, 100%. The “%Inh” value in the experiment with MLK3 turned out to be 100%; with MRCKA, 44%; in the experiment with MRCKB, 87%; in the experiment with MST1R it was 86%; with MST1, 98.3%; in the experiment on MST2, 51%. Further, the “%Inh” value in the experiment with MST3 is listed as 95.5%; with MST4, 99.4%; with MTOR, 0%; in the experiment on MUSK it was 80%; in the experiment with MYLK2, 98.2%; with MYLK4, 98.2%. The figures for the “%Inh” value in the experiment on MYLK and with MYO3A were 99.4% and 76%, respectively.
As for `[2H]C([2H])(c1cccc(C(F)(F)F)c1C)n1ccn2c(=O)nc(N3CCOCC3)cc12` [GSK2336394], the “%Inh” value in the experiment on MKK7 is given as 14%; with MKNK1, 3%; with MKNK2, 6%; in the experiment on MLCK, 3%; in the experiment on MLK1, 0%; in the experiment with MLK2 it was 0%. Further, the “%Inh” value with MLK3 is 21%; with MRCKA, 23%; in the experiment with MRCKB, 0%; in the experiment with MST1R, 33%; with MST1 it was 2%; with MST2, 0%. For the same compound, the “%Inh” value with MST3 is 11%; in the experiment on MST4, 0%; with MTOR, 18%; with MUSK, 8%; in the experiment on MYLK2 it was 0%; with MYLK4, 0%. For the same compound, the figures for the “%Inh” value with MYLK and in the experiment on MYO3A were 12% and 4%, respectively.
As for `Cc1c(Cn2c(C)nn3c(=O)cc(N4CCOC(C)C4)nc23)cccc1C(F)(F)F` (centres unmarked) [GSK2344444], the “%Inh” value is 0% in the experiment on MKK7; 0% with MKNK1; 7% in the experiment on MKNK2; 2% in the experiment with MLCK; 0% in the experiment with MLK1; 0% in the experiment on MLK2. Besides, the “%Inh” value in the experiment on MLK3 was 13%; in the experiment on MRCKA it was 0%; with MRCKB, 0%; in the experiment on MST1R, 28%; with MST1, 0%; with MST2, 0%. The “%Inh” value with MST3 was 2%; with MST4 it was 0%; in the experiment on MTOR it was 28%; with MUSK, 0%; with MYLK2, 8%; in the experiment with MYLK4, 1%. For the same compound, the “%Inh” value turned out to be 0% with MYLK and 7% in the experiment with MYO3A.
Turning to `O=C(NOCC1CC1)c1ccc(F)c(F)c1Nc1ccc(I)cc1Cl`, the “%Inh” value with MKK7, in the experiment on MKNK1, in the experiment with MKNK2, in the experiment with MLCK, in the experiment with MLK1 and in the experiment on MLK2 was 0% each time. The “%Inh” value in the experiment with MLK3, in the experiment on MRCKA, with MRCKB, in the experiment with MST1R, in the experiment with MST1 and with MST2 was 0% in each case. Also, the “%Inh” value with MST3 is 4%; in the experiment with MST4, 0%; in the experiment on MTOR, 28%; with MUSK it was 0%; in the experiment with MYLK2, 0%; in the experiment on MYLK4 it was 0%. Moreover, the “%Inh” value in the experiment on MYLK and in the experiment on MYO3A was 0% throughout.
